Laboratory results: PubChem BioAssay AID1159580 (chemical genetic matrix, 2015)
“And” between values parts separate entries of the source, which are not always exact repeats. Equal values may be shown once. Out of some 5,500 compounds screened, about 2,000 (36%) were called active. Inconclusive results (about 18%) are left out. No stated cut-off is given here; in the data, active means normalized growth mostly below about 0.91 (no sharp cut-off); inconclusive means no clear call, values can overlap the other calls; inactive means mostly above about 0.92. The list shows a part of the results.

Experiment: chemical genetic growth profiling, strain panel (AID 1159580);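 further: tested at 20 µM; growth read once vehicle control cultures reached saturation at 30 °C; 1 = growth at the plate median or of vehicle wells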
Settings: S. cerevisiae deletion strains, growth OD

Measured: normalized growth

S=P(N1CC1)(N1CC1)N1CC1
inactive: locus YAL013W, strain DEP1, stronger effect = lower value 1.01 | locus YAL021C, strain ccr4, stronger effect = lower value 1 | locus YAL026C, strain drs2, stronger effect = lower value 1.01 | locus YAL030W, strain snc1, stronger effect = lower value 0.996 | locus YBL061C, strain skt5, stronger effect = lower value 1.01 | locus YBR009C, strain hhf1, stronger effect = lower value 1.01 | locus YBR021W, strain FUR4, stronger effect = lower value 0.946 | locus YBR023C, strain chs3, stronger effect = lower value 1.02 | locus YBR171W, strain sec66, stronger effect = lower value 1.01 | locus YBR229C, strain ROT2, stronger effect = lower value 1.01 | locus YBR231C, strain swc5, stronger effect = lower value 1.01 | locus YBR279W, strain paf1, stronger effect = lower value 0.999 | locus YCL011C, strain gbp2, stronger effect = lower value 1.01 | locus YCL016C, strain dcc1, stronger effect = lower value 0.999 | locus YCL029C, strain bik1, stronger effect = lower value 1.01 | locus YCL061C, strain MRC1, stronger effect = lower value 1 | locus YCL069W, strain vba3, stronger effect = lower value 1.01 | locus YCR088W, strain abp1, stronger effect = lower value 1.02 | locus YDL005C, strain med2, stronger effect = lower value 1.01 | locus YDL035C, strain GPR1, stronger effect = lower value 1.02 | locus YDL040C, strain nat1, stronger effect = lower value 1.01 | locus YDL074C, strain BRE1, stronger effect = lower value 1.01 | locus YDL101C, strain DUN1, stronger effect = lower value 1.01 | locus YDL134C, strain PPH21, stronger effect = lower value 1 | locus YDL192W, strain arf1, stronger effect = lower value 0.995 | locus YDR001C, strain nth1, stronger effect = lower value 1.01 | locus YDR069C, strain doa4, stronger effect = lower value 0.997 | locus YDR101C, strain arx1, stronger effect = lower value 0.997 | locus YDR137W, strain rgp1, stronger effect = lower value 1.02 | locus YDR150W, strain NUM1, stronger effect = lower value 1 | locus YDR159W, strain sac3, stronger effect = lower value 1 | locus YDR162C, strain NBP2, stronger effect = lower value 1.01 | locus YDR195W, strain ref2 0.971 | locus YDR297W, strain sur2, stronger effect = lower value 1 | locus YDR318W, strain mcm21, stronger effect = lower value 1.01 | locus YDR334W, strain swr1, stronger effect = lower value 1.01 | locus YDR335W, strain msn5, stronger effect = lower value 1 | locus YDR388W, stronger effect = lower value 1.01 | locus YDR392W, strain spt3, stronger effect = lower value 1.03 | locus YDR502C, strain sam2, stronger effect = lower value 0.996 | locus YEL003W, strain gim4, stronger effect = lower value 1 | locus YEL037C, strain rad23, stronger effect = lower value 1 | locus YEL061C, strain CIN8 (second series), stronger effect = lower value 1 | locus YEL061C, strain CIN8, stronger effect = lower value 1.01 | locus YER015W, strain faa2, stronger effect = lower value 1 | locus YER016W, strain bim1, stronger effect = lower value 1 | locus YER110C, stronger effect = lower value 1.01 | locus YER111C, strain swi4, stronger effect = lower value 0.99 | locus YER155C, strain BEM2 (second series), stronger effect = lower value 1.03 | locus YER155C, strain BEM2, stronger effect = lower value 1 | locus YER167W, strain BCK2, stronger effect = lower value 1.01 | locus YFR010W, strain ubp6, stronger effect = lower value 1.01 | locus YGL078C, strain dbp3, stronger effect = lower value 0.999 | locus YGL086W, strain mad1, stronger effect = lower value 1 | locus YGL167C, strain pmr1, stronger effect = lower value 1.01 | locus YGL173C, strain kem1, stronger effect = lower value 1.02 | locus YGL227W, strain vid30, stronger effect = lower value 1.01 | locus YGL240W, strain doc1, stronger effect = lower value 1.01 | locus YGL248W, strain PDE1, stronger effect = lower value 1.01 | locus YGL253W, strain hxk2, stronger effect = lower value 1.02 | locus YGR078C, strain PAC10, stronger effect = lower value 1.01 | locus YGR135W, strain pre9, stronger effect = lower value 0.996 | locus YGR229C, strain SMI1, stronger effect = lower value 0.971 | locus YGR252W, strain gcn5, stronger effect = lower value 0.985 | locus YHR013C, strain ard1, stronger effect = lower value 0.997 | locus YHR027C, strain rpn1, stronger effect = lower value 0.997 | locus YHR030C, strain SLT2, stronger effect = lower value 1.01 and 0.994 | locus YHR079C, strain IRE1 (second series), stronger effect = lower value 1 | locus YHR079C, strain IRE1, stronger effect = lower value 0.985 | locus YHR094C, strain hxt1, stronger effect = lower value 1 | locus YHR129C, strain ARP1, stronger effect = lower value 1.03 | locus YHR142W, strain chs7, stronger effect = lower value 1 | locus YHR200W, strain rpn10, stronger effect = lower value 0.997 | locus YIL066C, strain RNR3, stronger effect = lower value 1.02 | locus YIL073C, strain SPO22, stronger effect = lower value 0.993 | locus YIL125W, strain kgd1, stronger effect = lower value 1.01 | locus YIR030C, strain dcg1, stronger effect = lower value 1.02 | locus YJL092W, strain hpr5, stronger effect = lower value 1 | locus YJL095W, strain BCK1 (second series), stronger effect = lower value 1.01 | locus YJL095W, strain BCK1, stronger effect = lower value 1.02 and 1.01 | locus YJL115W, strain asf1, stronger effect = lower value 1.01 | locus YJL129C, strain trk1, stronger effect = lower value 1.02 | locus YJL134W, strain LCB3, stronger effect = lower value 1.01 | locus YJL154C, strain vps35, stronger effect = lower value 1.01 | locus YJL164C, strain tpk1, stronger effect = lower value 1.01 | locus YJL166W, strain qcr8, stronger effect = lower value 1.01 | locus YJL168C, strain set2, stronger effect = lower value 0.999 | locus YJL187C, strain SWE1 (second series), stronger effect = lower value 1.01 | locus YJR043C, strain POL32, stronger effect = lower value 1 | locus YJR066W, strain TOR1, stronger effect = lower value 0.976 | locus YJR075W, strain HOC1, stronger effect = lower value 1.01
